According to PubChem BioAssay AID485313 (National Center for Advancing Translational Sciences (NCATS), 2010):
Among all 320,000 compounds or so, about 7,600 (2.4%) were called active. Entries that show only a call come without a potency. About 3% were inconclusive and are not listed. The call rests on the fitted dose curve; in most records, active means well fitted activation curve with a large enough effect; inconclusive means small, poorly fitted or top-dose-only effect; inactive means no such curve, though single readings can be large or run the other way. This excerpt belongs to a sample that is enriched for actives.

assay: qHTS Assay for NPC1 Promoter Activators; details: Huh7 NPC1 promoter luciferase reporter, 24 h; series mostly up to 9.22 µM; further: nearly all actives have a fitted effect of over 60% in size;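 on activation: reporter is driven by a mutant NPC1 promoter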
Procedure, shortened: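 Stably transfected Huh7 (NPC1 promoter→luciferase), 1500 cells/well in Opti-MEM + 10% FBS, 2 h settle, then compound 24 h at 37 °C. Luminescence after 10 min with Amplite reagent.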
Potency means the concentration at half of the fitted maximal effect.

Row | SMILES | Potency
1 | COc1ccc(/C=N/NC(=O)c2ccc3c(c2)OCCO3)c(OC)c1 | inactive
2 | CN(C(=O)CSc1nnc(-c2n[nH]c3ccccc23)o1)c1ccccc1 | inactive
3 | CCOC(=O)c1sc(N)c(C#N)c1COC(=O)C1=COCCO1 | inactive
4 | Cc1ccc(C(=O)/C=C/Nc2ccc(S(=O)(=O)Nc3onc(C)c3C)cc2)cc1 | inactive
5 | C(=N/Nc1cc(N2CCOCC2)nc(N2CCOCC2)n1)/c1ccccc1 | inactive
6 | COc1ccccc1C(CNC(=O)c1cccc(S(=O)(=O)Nc2ccc(F)cc2)c1)N(C)C (configuration not stated) | inactive
7 | COC(=O)c1ccc(NCC(=O)N2CCCCCC2)cc1 | inactive
8 | Cc1ccc(C(=O)OCC(=O)NCc2cc(C)c(O)c(C)c2)cc1S(=O)(=O)N1CCCCC1 | inactive
9 | O=C(OCC(=O)N1CCOCC1)c1ccc2ccccc2c1 | inactive
10 | COc1ccccc1C(CNC(=O)c1ccc(C)c(S(=O)(=O)N2CCCCC2)c1)N(C)C (configuration not stated) | inactive
11 | Cc1ccccc1-c1nc(C#N)c(NCc2ccco2)o1 | inactive
12 | Nc1ccc(-c2nnc(-c3ccccc3)o2)cc1 | 3160 nM (active)
13 | N#Cc1ccccc1NC(=O)c1cccc(COc2ccc(Cl)cc2Cl)c1 | 316 nM (active)
14 | Cc1cccc(S(=O)(=O)CC(=O)Nc2nc(-c3ccccc3)cs2)c1 | inactive
15 | Cc1nc2cc(NC(=O)NCc3ccccc3)ccc2o1 | inactive
16 | Cc1ccc(NC(=O)C2CC(c3ccc(F)cc3)=NO2)cc1 (configuration not stated) | inactive

Row | SMILES | Potency
17 | CC(=O)Nc1ccc(-c2csc(NC=C3C(=O)OC(C)(C)OC3=O)n2)cc1 | inactive
18 | O=C(c1cc2ccccc2o1)N1CCN(S(=O)(=O)c2ccc(Cl)s2)CC1 | inactive
19 | O=C(NCCCN1CCN(c2ccc(F)cc2)CC1)Nc1ccc([N+](=O)[O-])cc1 | inactive
20 | CC(=O)Nc1cccc(-c2csc(Nc3cccc(C)n3)n2)c1 | 708 nM (active)
21 | O=C(NCCCc1ccccc1)c1cc(COc2c(F)cccc2F)on1 | inactive
22 | Cc1ccn(CCC(=O)N2c3ccccc3CC2C)n1 (configuration not stated) | inactive
23 | COn1c(-c2ccc(Cl)cc2Cl)nc2ncccc21 | inactive
24 | COc1ccc(CNC(=O)CN2C(=O)NC3(CCCc4sccc43)C2=O)cc1 (configuration not stated) | inactive
25 | O=C(NCC#CCSc1nnc(-c2cccc3ccccc23)o1)c1cccs1 | inactive
26 | O=C(Cc1nc2ccccc2[nH]c1=O)c1ccc(Cl)cc1 | 3160 nM (active)
27 | Cn1c(SCC(=O)Nc2ccc(N3CCOCC3)cc2)nnc1C(F)(F)F | inactive
28 | Cc1ccc(Nc2nc(N)nc(CSc3nnc(C)s3)n2)cc1 | 2510 nM (active)
29 | COc1ccc(NS(=O)(=O)c2cc(NC(=O)COc3ccccc3F)ccc2OC)cc1 | inactive
30 | O=C(Nc1cccc(S(=O)(=O)Nc2ccc(Cl)cc2)c1)c1ccc2c(c1)OCCO2 | inactive
31 | CCN(CC)c1ccc(NC(=O)CN2C(=O)NC3(CCc4ccccc43)C2=O)cc1 (configuration not stated) | inactive
32 | CCCCN(C(=O)C1CCC1)c1c(N)n(Cc2ccccc2)c(=O)[nH]c1=O | inactive
